This passage reports sensor-assay potency score (higher = more potent) results from the OligoGym collection.
Note: reference of the scale not given here.

The target in one assay is NLRP9. Description: pooled miR-30 sensor sort-seq; sequence = guide strand. The settings on record: shRNA.
As to TTTTTTTGCAACAAACTGCTCA, the sensor-assay potency score (higher = more potent) came out at 0.0842.

The sequence TAAATGTTGACAATGCTTCAGG showed a sensor-assay potency score (higher = more potent) of 0.0203.

Turning to TTGTTGGTAATGAACATTGAGC, the sensor-assay potency score (higher = more potent) was -1.13.

In turn, TTGTTTAACGTACTTGTGCTTC returned a sensor-assay potency score (higher = more potent) of -0.694.

TATTGCTAGAACACTTAGGGAG: the sensor-assay potency score (higher = more potent) worked out at 0.102.

Turning to TTTACAAACAGGCTGAGCCAGC, the sensor-assay potency score (higher = more potent) was -0.948.

TTGACTTAAACTTTCAAGGCAT returned a sensor-assay potency score (higher = more potent) of 0.797.

In turn, TCTATAGACACATTCTAGCATC registered a sensor-assay potency score (higher = more potent) of -0.783.

Sequence TTGTATTCCTCGTCAATCCAAG yielded a sensor-assay potency score (higher = more potent) of -0.958.

TTCTGTGTCAGAAGTATCCGGA registered a sensor-assay potency score (higher = more potent) of 0.451.

Take TTGGTAATGAACATTGAGCAAA: the sensor-assay potency score (higher = more potent) was -1.26.

Regarding TTTCACACAAGTACAGACCAAC, the sensor-assay potency score (higher = more potent) was -0.447.

For another assay, the target named is NMD3. Described as above. The settings on record: shRNA.
Take TTTATATCTTGGACTATGCTGC: the sensor-assay potency score (higher = more potent) was determined as 0.0732.

In turn, TCGAATACACACACAAATCTGG registered a sensor-assay potency score (higher = more potent) of -0.268.

With TTAACTTTAAGTCTCTTAGAAT, the sensor-assay potency score (higher = more potent) is -1.22.

Turning to TTAGCCATTATCTTCATGCTGG, the sensor-assay potency score (higher = more potent) turned out to be 0.243.

With TTAACAAGTCTGATCTTGCTTA, the sensor-assay potency score (higher = more potent) turned out to be 0.213.

In turn, TTGATATCATTCCAGCACCTGC displayed a sensor-assay potency score (higher = more potent) of -1.29.

Sequence TATCTTGAGAGATCAGTCTTTG gave a sensor-assay potency score (higher = more potent) of -0.699.

As to TACTTAACAAGTCTGATCTTGC, the sensor-assay potency score (higher = more potent) turned out to be 0.186.

Sequence TTTTTGAGCTTTTACATCCAGA had a sensor-assay potency score (higher = more potent) of -0.415.

TTCACTAAAATAATCAACGTAA registered a sensor-assay potency score (higher = more potent) of -0.261.

TTGAAGGATAGCACCATTCATC came in with a sensor-assay potency score (higher = more potent) of -0.92.

As to TTGATTAATACCACATCTGGAA, the sensor-assay potency score (higher = more potent) is -0.0213.

For the next assay, the target named is NMNAT2. Described as above. The settings on record: shRNA.
TAACAGACTTTCTGGATGCTGC: the sensor-assay potency score (higher = more potent) was -0.475.

As for TAAAGAACATTGTCTTTGCTTT, the sensor-assay potency score (higher = more potent) was -0.457.

On to TTTGCTTTCAGGTCCCACCTGG, for which the sensor-assay potency score (higher = more potent) was determined as 0.293.

TTGGTGATGGGATTGAAGCTGC showed a sensor-assay potency score (higher = more potent) of -0.365.

As to TTCTGTTAAATCAAGTTCCTTT, the sensor-assay potency score (higher = more potent) was 0.0856.

TAGAAATCTACTTCTATGGCAC showed a sensor-assay potency score (higher = more potent) of 0.539.

Take TTATATTAAATAGGAAACCTGT: the sensor-assay potency score (higher = more potent) is -0.594.

The sequence TAGTCAAACACTGATACCCCAA yielded a sensor-assay potency score (higher = more potent) of -0.77.

Sequence TAAAAGTATCCTAATACTCAGG gave a sensor-assay potency score (higher = more potent) of -0.84.

In the case of TCCAGCAATAGCATCATCCTGA, the sensor-assay potency score (higher = more potent) is -0.521.

With TTTCCTTTGTTTCATTTCCTGG, the sensor-assay potency score (higher = more potent) was -0.769.

In turn, TTTATTTCTAAAGGAAACCTAA came in with a sensor-assay potency score (higher = more potent) of -0.873.
